In PubChem BioAssay (NCATS):
Records with an inconclusive call do not appear. Where a call stands in place of a potency, no number is given. Values without a mark were called inactive. Active and inactive are the calls of the source. Calls come from the whole dose curve; as a rule, active = well fitted curve in the direction sought with a large enough effect; inconclusive = small, poorly fitted or top-dose-only effect, or another doubt; inactive = no such curve, though single readings can be large; an effect the other way counts as inactive or inconclusive. Where a SMILES comes first, the peptide text is derived from it. [ ]: non-standard residue; d: D form. PhLac = O=C(O)[CH](O)Cc1ccccc1; NMeV = CN[CH](C(=O)O)C(C)C

Assays:
[1] = P-glycoprotein substrates identified in KB-3-1 adenocarcinoma cell line, qHTS therapeutic library screen (AID 1346986); note: nearly all actives have a fitted effect of over 60% in size
In short: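 Viability by CellTiter-Glo after 72 h compound exposure at 37 degree C, 5% CO2. Cytotoxic call: curve class -1.1 to -2.4, maximum response >50%, AC50 < 10 uM, compared across KB-3-1 and P-gp-overexpressing KB-8-5-11.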

[2] = P-glycoprotein substrates identified in KB-8-5-11 adenocarcinoma cell line, qHTS therapeutic library screen (AID 1346987); note: nearly all actives have a fitted effect of over 65% in size; for activity change, negative = cytotoxicity: series mostly up to about 44 µM
In short: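 In this qHTS, P-gp-rich KB-8-5-11 cells received library compounds across a concentration range. Viability was quantified by luminescence after 72 h at 37 degree C.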

O=C1Nc2ccc(O)cc2O[C@H]1O[C@@H]1O[C@H](CO)[C@@H](O)[C@H](O)[C@H]1O
Potency [1]: inactive
Potency [2]: inactive

COCC(=O)N1CCc2cc(-c3csc(NC(=O)c4cc(OC)cc(OC)c4)n3)ccc21
Potency [1]: inactive
Potency [2]: inactive

COc1ccc(C)c2sc(NC(=O)c3ccncc3)nc12
Potency [1]: inactive
Potency [2]: inactive

CCc1c(CC(N)=O)c2cc(OCCCP(=O)(O)O)ccc2n1Cc1ccccc1
Potency [1]: inactive
Potency [2]: inactive

CCCC(N[C@@H](C)C(=O)N1[C@H](C(=O)O)C[C@@H]2CCCC[C@@H]21)C(=O)OCC (some centres undefined)
Potency [1]: inactive
Potency [2]: inactive

C[C@@H]1O[C@@H](O[C@H]2[C@H](OC(=O)[C@]34CCC(C)(C)C[C@H]3C3=CCC5[C@@]6(C)C[C@H](O)[C@H](O[C@@H]7O[C@H](CO)[C@@H](O[C@@H]8O[C@H](CO)[C@@H](O)[C@H](O)[C@H]8O)[C@H](O)[C@H]7O)[C@@](C)(CO)C6[C@H](O)C[C@@]5(C)[C@]3(C)C[C@H]4O)OC[C@H](O)[C@@H]2O)[C@H](O)[C@H](O)[C@H]1O[C@@H]1OC[C@@H](O)[C@H](O[C@@H]2OC[C@](O)(CO)[C@H]2O)[C@H]1O (some centres undefined)
outcome [1]: inactive [at 9.29 µM]
outcome [2]: inactive [at 9.29 µM]

Cc1c(-c2ccnn2C)cc(C(=O)NCc2ccc(S(C)(=O)=O)cn2)c(=O)n1-c1cccc(C(F)(F)F)c1
Potency [1]: inactive
Potency [2]: inactive

CC(=O)N[C@H](Cc1ccc(O)cc1)C(=O)N[C@H](CCCN=C(N)N)C(=O)N[C@H](Cc1ccccc1)C(N)=O (Ac-[dY]-[dR]-[dF]-NH2)
Potency [1]: inactive
Potency [2]: inactive

CCC[C@@H]1C[C@@H](C(=O)N[C@@H]([C@H]2O[C@H](SC)[C@H](O)[C@@H](O)[C@@H]2O)[C@@H](C)O)N(C)C1
Potency [1]: inactive
Potency [2]: inactive

COc1c(C)c2c(c(O)c1C/C=C(\C)CC/C=C(\C)CCC(=O)O)C(=O)OC2
Potency [1]: inactive
Potency [2]: inactive

CC(C)C(C(=O)N1CCCC1C(=O)O)N(C)C(=O)C(O)Cc1ccccc1 (centres undefined) (H-[PhLac]-[NMeV]-Pro-OH; configuration not given here)
Potency [1]: inactive
Potency [2]: inactive

CC(CCC1(O)OC2CC3C4CCC5CC(O[C@@H]6O[C@H](CO)[C@@H](O)[C@H](O)[C@H]6O[C@@H]6OC[C@@H](O)[C@H](O)[C@H]6O)C(O)CC5(C)C4CCC3(C)C2C1C)CO[C@@H]1O[C@H](CO)[C@@H](O)[C@H](O)[C@H]1O (some centres undefined)
outcome [1]: inactive [at 9.29 µM]
outcome [2]: inactive [at 9.29 µM]

CC1CC(O)C2(C)C(C(=O)O)=CCCC2C1(C)CCc1ccoc1 (centres undefined)
Potency [1]: inactive
Potency [2]: inactive

CO[C@@H]1COCC[C@@H]1N[C@@H]1CC[C@@](C(=O)N2CCc3ncc(C(F)(F)F)cc3C2)(C(C)C)C1
Potency [1]: inactive
Potency [2]: inactive

COCCN(C)Cc1ccc2nc3sc(C(=O)N(C)C4CCCCC4)cn3c2c1
Potency [1]: inactive
Potency [2]: inactive

CC(=O)OCCC(C)CCC1C(C)(O)CCC2C(C)(C)CCCC21C (centres undefined)
Potency [1]: inactive
Potency [2]: inactive

CCCCS(=O)(=O)Nc1ncnc(OCCOc2ncc(Br)cn2)c1-c1ccc(Br)cc1
Potency [1]: inactive
Potency [2]: inactive

C=C1[C@H]2[C@H](O[C@@H]3O[C@H](COC(=O)/C=C/c4cc(OC)c(O)c(OC)c4)[C@@H](O)[C@H](O)[C@H]3O)OC=C(C(=O)O)[C@H]2C[C@@H]1O
Potency [1]: inactive
Potency [2]: inactive

CC(c1c[nH]c2ccccc12)C(O)C(=O)O (centres undefined)
Potency [1]: inactive
Potency [2]: inactive

C[C@@H]1O[C@@H](O[C@H]2[C@H](OC(=O)[C@]34CCC(C)(C)C[C@H]3C3=CCC5[C@@]6(C)CC[C@H](O[C@@H]7O[C@H](CO[C@@H]8OC[C@H](O)[C@H](O)[C@H]8O)[C@@H](O)[C@H](O)[C@H]7O)C(C)(C)C6CC[C@@]5(C)[C@]3(C)C[C@H]4O)OC[C@@H](O)[C@@H]2O)[C@H](O)[C@H](O)[C@H]1O[C@@H]1OC[C@H](O)[C@H](O[C@@H]2OC[C@@H](O)[C@H](O)[C@H]2O)[C@H]1O (some centres undefined)
outcome [1]: inactive [at 9.29 µM]
activity change, negative = cytotoxicity [2]: 1.25% [at 9.29 µM]

COc1cc(C(O)C(CO)Oc2ccc(CCCO[C@@H]3O[C@@H](C)[C@H](O)[C@@H](O)[C@H]3O)cc2OC)ccc1O (some centres undefined)
Potency [1]: inactive
Potency [2]: inactive

O=C1NC(=Nc2ccccc2F)S/C1=C\c1ccc(C(=O)O)cc1
Potency [1]: inactive
Potency [2]: inactive

CC1(C)O[C@@]2(C)CC[C@@H]1C[C@@H]2OC1OC(CO)C(O)C(O)C1O (some centres undefined)
Potency [1]: inactive
Potency [2]: inactive

C=C1CC23CC1(O)CCC2C1=CC2OC(=O)C(C)(C2O)C1C3C(=O)O (centres undefined)
Potency [1]: inactive
Potency [2]: inactive

CNC(=O)c1ccc2cc([C@@]3(O)CCn4cncc43)ccc2c1
Potency [1]: inactive
Potency [2]: inactive

C[C@H]1CC[C@@]2(OC1)O[C@H]1CC3C4CC=C5C[C@H](O)C[C@@H](O[C@@H]6O[C@@H](C)[C@H](O)[C@@H](O)[C@H]6O[C@@H]6O[C@@H](C)[C@H](O)[C@@H](O)[C@H]6O)[C@]5(C)C4CC[C@]3(C)[C@H]1[C@@H]2C (some centres undefined)
Potency [1]: inactive
Potency [2]: inactive

CC1CCC2(C(=O)OC3OC(CO)C(O)C(O)C3O)CCC3(C(=O)O)C(=CCC4C5(C)CCC(OC6OC(C)C(O)C(O)C6O)C(C)(C)C5CCC43C)C2C1C (centres undefined)
Potency [1]: inactive
Potency [2]: inactive
